Results reported in paper PMC6792352, “Limited Chemical Structural Diversity Found to Modulate Thyroid Hormone Receptor in the Tox21 Chemical Library” (Environmental Health Perspectives, 2019).
Counter-ions that a name gives are not always drawn.

The molecules below were run on thyroid hormone receptor (endogenous TRα and TRβ). Conditions: read-out: Average AC50 (uM) GH3-TRE-Antag, antagonist mode, 1 nM T3, no GH3 cytotoxicity hit.
Set-up: species or system GH3-TRE-Luc (rat pituitary); GH3-TRE-Luc luciferase reporter, antagonist mode against 1 nM T3, loss of signal, qHTS

Question: `CC[C@H](C)[C@@H](C(=O)O)n1sc2ccccc2c1=O` [(2S,3S)-3-Methyl-2-(3-oxo-1,2-benzothiazol-2(3H)-yl)pentanoic acid] was tested. Which AC50 did it give?
Answer: > 90 µM

Question: Which AC50 does the source give for `C/C=C1\C(=O)C[C@H]2[C@@H]3CCC4=CC(=O)CC[C@]4(C)[C@H]3CC[C@]12C` [Guggulsterone Z] here?
Answer: 39.2 µM

Question: How did the AC50 turn out when `CCOC(=O)OC1=C(c2cc(C)ccc2C)C(=O)N[C@]12CC[C@@H](OC)CC2` [Spirotetramat] was run?
Answer: 69.7 µM

Question: For `NNc1ccc(C(=O)O)cc1` [4-Hydrazinobenzoic acid hydrochloride], which AC50 is on record?
Answer: 84.8 µM

Question: For `Oc1cc(Cl)cc(Cl)c1` [3,5-Dichlorophenol], which AC50 is on record?
Answer: 54 µM

Question: `CN(C)c1ccc(O)c2c1C[C@H]1C[C@H]3[C@H](N(C)C)C(O)=C(C(N)=O)C(=O)[C@@]3(O)C(O)=C1C2=O` [Minocycline hydrochloride] was tested. Which AC50 did it give?
Answer: 44.9 µM

Question: How did the AC50 turn out when `CC1=NC(C)OC1C` (centres unmarked) [2,4,5-Trimethyl-3-oxazoline] was run?
Answer: > 90 µM

Question: With `CCCCOC(=O)CC(CC(=O)OCCCC)(OC(C)=O)C(=O)OCCCC` [Acetyl tributyl citrate] as the molecule, how does the AC50 read?
Answer: 35.1 µM

Question: For `C=CC(C)(CCC=C(C)C)OC(=O)/C=C/c1ccccc1` (centres unmarked) [Linalyl cinnamate], which AC50 is on record?
Answer: 73.9 µM

Question: Which AC50 does the source give for `c1cnc2cc3c(cc2n1)[C@@H]1CNC[C@H]3C1` [Varenicline dihydrochloride] here?
Answer: 63.5 µM

Question: Which AC50 does the source give for `CO/C=C(/C(=O)OC)c1ccccc1COc1cccc(C(F)(F)F)n1` [Picoxystrobin] here?
Answer: 0.276 µM

Question: For `Oc1ccccc1/C=N/Cc1ccccc1` [Norletimol], which AC50 is on record?
Answer: > 50 µM

Question: How did the AC50 turn out when `CCCOc1ccc(C(=O)OCCN(CC)CC)cc1N` [Proparacaine hydrochloride] was run?
Answer: > 50 µM

Question: How did the AC50 turn out when `CCOC(=O)C(C)Oc1ccc(Oc2cnc3cc(Cl)ccc3n2)cc1` (centres unmarked) [Quizalofop-ethyl] was run?
Answer: 78.2 µM

Question: With `CC1=C(C)S(=O)(=O)CCS1(=O)=O` [Dimethipin] as the molecule, how does the AC50 read?
Answer: 86.8 µM

Question: `COC(=O)NC(=S)Nc1ccccc1NC(=S)NC(=O)OC` [Thiophanate-methyl] was tested. Which AC50 did it give?
Answer: 78.1 µM

Question: Which AC50 does the source give for `NCCN1CCNCC1` [1-(2-Aminoethyl)piperazine] here?
Answer: > 90 µM

Question: With `CO/N=C(/C(=O)OC)c1ccccc1COc1ccccc1C` [Kresoxim-methyl] as the molecule, how does the AC50 read?
Answer: 3.65 µM

Question: For `Clc1cccc(C(c2ccc3[nH]cnc3c2)n2ccnc2)c1` (centres unmarked) [Liarozole hydrochloride], which AC50 is on record?
Answer: 38.6 µM

Question: With `CCCCC(CC)COC(=O)c1ccccc1C(=O)O` (centres unmarked) [MEHP] as the molecule, how does the AC50 read?
Answer: 70.2 µM

Question: For `CCN(CC)CCCC(C)Nc1c2ccc(Cl)cc2nc2ccc(OC)cc12` (centres unmarked) [Quinacrine dihydrochloride dihydrate], which AC50 is on record?
Answer: 29.4 µM

Question: For `CC#Cc1cc(C)nc(Nc2ccccc2)n1` [Mepanipyrim], which AC50 is on record?
Answer: 64.8 µM

Question: For `C[C@]12CC[C@@H]3c4ccc(O)cc4CC[C@H]3[C@@H]1CCC2=O` [Estrone], which AC50 is on record?
Answer: 0.0388 µM

Question: For `COc1cc([C@@H]2c3cc4c(cc3[C@@H](O[C@@H]3O[C@@H]5CO[C@@H](C)O[C@H]5[C@H](O)[C@H]3O)[C@H]3COC(=O)[C@H]23)OCO4)cc(OC)c1OP(=O)(O)O` [Etoposide phosphate], which AC50 is on record?
Answer: 21 µM

Question: Which AC50 does the source give for `CC(C)CCOC(=O)/C=C/c1ccccc1` [3-Methylbutyl cinnamate] here?
Answer: 81.8 µM

Question: For `O=C(O)[C@@H]1[C@H](C(=O)O)[C@H]2CC[C@@H]1O2` [Endothal], which AC50 is on record?
Answer: 77.2 µM

Question: For `CCN(C(=O)c1cc(C)cc(OC[C@H](C)Nc2ccncc2)c1)C(C)C` [GW473178E methyl benzene sulphonic acid], which AC50 is on record?
Answer: 51.7 µM

Question: With `CCN(CC)C(=O)N[C@H]1C[C@@H]2c3cccc4[nH]cc(c34)C[C@H]2N(C)C1` [Terguride] as the molecule, how does the AC50 read?
Answer: 22.1 µM

Question: For `C=CC[C@]1(O)CC[C@H]2[C@@H]3CCC4=CC(=O)CCC4=C3C=C[C@@]21C` [Altrenogest], which AC50 is on record?
Answer: 11.8 µM

Question: How did the AC50 turn out when `Clc1ccc(CCC(Cn2ccnc2)Sc2c(Cl)cccc2Cl)cc1` (centres unmarked) [Butoconazole nitrate] was run?
Answer: 17.9 µM

Question: How did the AC50 turn out when `CC(=O)C1(C)CC2=C(CCCC2(C)C)CC1C` (centres unmarked) [Isocyclemone E] was run?
Answer: 87.5 µM

Question: `CC1(C)NC(=O)N(c2ccc([N+](=O)[O-])c(C(F)(F)F)c2)C1=O` [Nilutamide] was tested. Which AC50 did it give?
Answer: 38.5 µM

Question: With `CCOC(=O)c1c(N)sc2c1CCN(Cc1ccccc1)C2` [Tinoridine] as the molecule, how does the AC50 read?
Answer: 37.8 µM

Question: With `CCCCCCC[N+](CC)(CC)CCCCc1ccc(Cl)cc1` [Clofilium tosylate] as the molecule, how does the AC50 read?
Answer: 16.3 µM

Question: With `COC(=O)[C@H]1[C@H]2C[C@@H]3c4[nH]c5cc(OC)ccc5c4CCN3C[C@H]2C[C@@H](OC(=O)/C=C/c2cc(OC)c(OC)c(OC)c2)[C@@H]1OC` [Rescinnamine] as the molecule, how does the AC50 read?
Answer: 21 µM

Question: `Cc1oc(C)c(C(=O)Nc2ccccc2)c1C` [Methfuroxam] was tested. Which AC50 did it give?
Answer: 23.1 µM

Question: For `c1csc(SSc2cccs2)c1` [2-Thienyl disulfide], which AC50 is on record?
Answer: 57.5 µM

Question: With `CCCCCCCCCCC(=O)O` [Undecanoic acid] as the molecule, how does the AC50 read?
Answer: 60.2 µM
